Here are results for eight molecules from PubChem BioAssay (NCI).

Common to all, as to assay: NCI-60 one-dose screen, 48 h (100 = growth as untreated, 0 = no growth, -100 = all killed)
Settings in all cases: 10 µM unless noted

The subject of assay [1] is HCT-15 colon.
The subject of assay [2] is HT29 colon.
In assay [3] the test system is SNB-75 CNS.
Assay [4] has as its system SNB-19 CNS.
Assay [5] concerns U251 CNS.
For assay [6], the system named is PC-3 prostate.
Assay [7] deals with UACC-62 melanoma.
For assay [8], the system named is LOX IMVI melanoma.
The subject of assay [9] is SK-MEL-28 melanoma.
Assay [10] relates to SK-MEL-2 melanoma.
Assay [11] relates to EKVX NSCLC.
Assay [12] concerns SN12C renal.
For assay [13], the system named is UO-31 renal.
In assay [14] the test system is TK-10 renal.
Assay [15] has as its system ACHN renal.
The test system of assay [16] is CAKI-1 renal.
Assay [17] deals with A498 renal.
Assay [18] deals with MOLT-4 leukemia.
Assay [19] has as its system SK-MEL-5 melanoma.
For assay [20], the system named is CCRF-CEM leukemia.

Structures are written as SMILES. Compounds without any hit were thinned out: in the full panel of roughly 83,000, 20% have a hit.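 Values shown are percent growth following 48 h exposure of cells in 96-well plates to a single concentration of compound; below 10 was considered active.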 A number with no mark means an inactive call. Active and inactive are the calls of the source.

For the molecule `C=CCO[C@H]1CO[C@H]2[C@@H]1OC[C@@H]2Oc1ccc(Nc2ccnc(Nc3ccc(O[C@H]4CO[C@H]5[C@@H]4OC[C@@H]5OCC=C)c(Cl)c3)n2)cc1Cl`, the growth was -78.5% (active) in assay [1]; -5.18% (active) in [2]; 0.0674% (active) in assay [3]; -90.3% (active) in [4]; -59.5% (active) in [5]; 14% in assay [6]. Further, the growth in [7] is -92.2% (active); in assay [8], -95% (active); in assay [9] it was -80.3% (active); in [10] it was 104%; in assay [11], -71% (active); in [12], -95.5% (active). Besides, the growth was -91.3% (active) in assay [13]; -54.4% (active) in assay [14]; 14.5% in assay [15]; -7.16% (active) in [16]; 95.6% in assay [17]; -39.3% (active) in assay [18].
`Cc1nc(-c2ccccc2)cc2c(O)c(C(=O)N/N=C/c3ccc(N(C)C)cc3)[nH]c(=O)c12`: the growth is 83.1% in [1]; 72.9% in assay [2]; 62.2% in assay [3]; 117% in assay [4]; 41.8% in assay [5]; 83.4% in [19]. The growth was 97.3% in assay [7]; 75.8% in assay [8]; 80.2% in assay [9]; 99.7% in [10]; 82.5% in assay [11]; 82% in [12]. Also, the growth in assay [13] is 84.2%; in assay [14], 88.8%; in assay [15], 67.5%; in assay [16], 99.4%; in [17], 93.9%; in [18] it was 22.9%.
Regarding `COc1ccc(/C=C2\COc3ccc(O)c(O)c3C2=O)c(OC)c1`, the growth in [1] was 16.8%; in [2], 73.6%; in assay [3], 57.7%; in [4] it was 76%; in assay [5], 44.4%; in [6] it was 49.6%. The growth in assay [7] is 47.8%; in assay [8], 30.7%; in assay [9], 76.4%; in assay [10], 90.7%; in [11] it was 85.3%; in assay [12], 33%. The growth in assay [13] is 34.5%; in assay [15], 56.2%; in assay [16], 36.6%; in assay [17] it was 114%; in assay [20], 4.18% (active); in [18] it was 7.29% (active).
With `Cn1cc(-c2ccc3ncc(-c4ccc(CC(=O)Nc5cc(C(C)(C)C)nn5C)cc4)cc3c2)cn1`, the growth in assay [1] was 7.79% [30 µM] (active); in assay [2], 36.5% [30 µM]; in [3] it was 22% [30 µM]; in assay [4], 41.9% [30 µM]; in assay [5], 35% [30 µM]; in assay [6], 5.27% [30 µM] (active). Further, the growth is -33.9% [30 µM] (active) in assay [7]; -18.4% [30 µM] (active) in assay [8]; 14.5% [30 µM] in [9]; -9.17% [30 µM] (active) in assay [10]; 27.1% [30 µM] in assay [11]; 16.6% [30 µM] in assay [12]. Also, the growth in assay [13] is 7.45% [30 µM] (active); in assay [14] it was 40.6% [30 µM]; in [15], 8.71% [30 µM] (active); in assay [16], 5.68% [30 µM] (active); in [17], 11.4% [30 µM]; in assay [20], -15.4% [30 µM] (active). For the same molecule, the growth in assay [18] was -22.1% [30 µM] (active).
Consider `Cc1c(Cl)cccc1NS(=O)(=O)c1ccccc1`, for which the growth in [1] is 97.3%; in assay [2], 99.8%; in assay [3], 87.9%; in [4], 106%; in assay [5], 106%; in assay [19], 96.7%. Besides, the growth was 102% in assay [7]; 104% in assay [8]; 99% in [9]; 132% in assay [10]; 114% in [11]; 103% in [12]. The growth in assay [13] is 90.4%; in [14], 104%; in assay [15], 98.4%; in [16], 116%; in [20] it was 124%; in assay [18], 102%.
On to `COc1cc(-c2cc(-c3ccc(Nc4nc(Nc5ccccc5)nc(Nc5ccc(Cl)cc5)n4)cc3)nc(N)n2)cc(OC)c1OC`, for which the growth in assay [1] is 62.3%; in assay [2], 52.4%; in assay [3], 56.2%; in assay [4], 79.6%; in assay [5], 42.6%; in [19], 43.1%. The growth in [7] is 49.7%; in assay [8] it was 60.2%; in [9], 86.9%; in assay [10] it was 59.5%; in assay [11] it was 59.4%; in [12], 70.7%. Besides, the growth is 43.1% in assay [13]; 91.3% in assay [14]; 59.7% in assay [15]; 60.7% in assay [16]; 28.2% in assay [20]; 38.4% in assay [18].
Turning to `O=C1/C(=C/c2ccccc2[N+](=O)[O-])COc2ccc(O)c(O)c21`, the growth in assay [1] was -11.8% (active); in assay [2] it was 5.22% (active); in assay [3], 22.8%; in assay [4], 26.5%; in assay [5], 2.61% (active); in [6] it was -0.516% (active). Also, the growth in assay [7] was -86.6% (active); in assay [8], -73.2% (active); in [9], -13.6% (active); in [10] it was 3.35% (active); in assay [11], 7.9% (active); in assay [13], -67.8% (active). For the same molecule, the growth in assay [14] is 3.34% (active); in [15] it was 3.22% (active); in assay [16], 6.79% (active); in [17] it was 77.4%; in assay [18], -8.56% (active).
`O=C1/C(=C/c2ccc([N+](=O)[O-])cc2)COc2ccc(O)c(O)c21`: the growth in [1] is -45.9% (active); in assay [2], 4.87% (active); in [3], 18.8%; in assay [4], 15%; in [5] it was -34.7% (active); in [6], -6.72% (active). In addition, the growth in assay [8] was -75.5% (active); in [9], 54.6%; in assay [10], 85.5%; in assay [11], 41.3%; in [12] it was -47.3% (active); in assay [13], -98.6% (active). For the same molecule, the growth in [14] was -8.97% (active); in [15], -77.5% (active); in assay [16], -53.1% (active); in assay [17] it was 86.3%; in assay [20], -2.51% (active); in [18] it was -1.02% (active).
